We go through 13 compounds from PubChem BioAssay (NCATS).

Records with an inconclusive call do not appear. Where a call stands in place of a potency, no number is given. Activity calls are given as the source filed them. Unless noted, the call rests on the fitted dose curve.

The target in the first experiment is Alpha-galactosidase (Coffea arabica) (UniProt Q42656). Nature of the experiment: Counterscreen for Glucocerebrosidase Inhibitors: qHTS Assay for Coffee Bean alpha-Galactosidase at pH 4.5 (AID 957; active means well fitted curve in the direction sought with a large enough effect). The settings on record: purified coffee bean alpha-galactosidase, fluorogenic substrate; series mostly up to 76.9 µM. A digest of the protocol: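 Coffee bean enzyme (2 nM) with 80 uM 4-methylumbelliferyl alpha-D-galactopyranoside in 50 mM citric acid, 0.005% Tween-20, pH 4.5, 20 min at room temperature; compounds 0.7 nM–77 uM. Stopped at pH 10, fluorescence 365/440 nm; AC50 from Hill fits.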
Sequence of Alpha-galactosidase (Coffea arabica) (Q42656 whole entry, looked up): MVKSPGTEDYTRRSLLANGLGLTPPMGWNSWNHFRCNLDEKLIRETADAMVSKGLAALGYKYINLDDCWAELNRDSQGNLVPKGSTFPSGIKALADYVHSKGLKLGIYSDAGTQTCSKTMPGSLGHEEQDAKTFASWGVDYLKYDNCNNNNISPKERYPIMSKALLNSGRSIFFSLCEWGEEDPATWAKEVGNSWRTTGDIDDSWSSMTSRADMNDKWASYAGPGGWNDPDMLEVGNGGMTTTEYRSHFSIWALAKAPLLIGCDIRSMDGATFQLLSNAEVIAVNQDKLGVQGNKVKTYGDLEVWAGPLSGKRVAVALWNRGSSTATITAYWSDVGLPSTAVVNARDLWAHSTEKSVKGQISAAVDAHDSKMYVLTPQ
On the technique in general: A counterscreen serves to expose hits that act by an unwanted route or on another target.
Turning to `O=C1C(SCCO)=C(SCCO)C(=O)c2ccccc21`, the outcome was inactive. Same read-out and setting: then `C1CCC(N=C(NC23CC4CC(CC(C4)C2)C3)N2CCOCC2)CC1`, with “inactive”; and `COc1ccccc1CNCCCCCCNCCCCCCCCNCCCCCCNCc1ccccc1OC`, with “inactive”.

Test system in another experiment: not listed separately
Description: Validation screen for inhibitors of Lassa infection (AID 463096). Further: potency means the concentration at half of the fitted maximal effect. The settings on record: Lassa virus infection, cell-based; series mostly up to 46.1 µM.
`CN1C2CC(OC(=O)C(CO)c3ccccc3)CC1C1OC12` (stereo not given): the Potency entry was “inactive”. On to `CCCC1O[C@@H]2C[C@H]3[C@@H]4CCC5=CC(=O)C=C[C@]5(C)C4[C@@H](O)C[C@]3(C)[C@]2(C(=O)CO)O1` (stereo not given in full), for which the Potency result was “inactive”. Regarding `C[C@]12CCC(=O)C=C1CC[C@@H]1C2[C@@H](O)C[C@@]2(C)[C@H]1CC[C@]2(O)C(=O)CO` (stereo not given in full), the Potency entry is “inactive”. Same read-out and setting: then `CN1CCc2c(cc(O)c(O)c2Cl)C(c2cccc(Cl)c2)C1` (stereo not given), with “inactive”; and `Nc1ncnc2c1ncn2[C@@H]1O[C@H](C(=O)NC2CC2)[C@H](O)[C@H]1O`, with “inactive”. Regarding `O=C1C(SCCO)=C(SCCO)C(=O)c2ccccc21`, the Potency is 5.01 µM (active). Still for that read-out and setting: then `OC[C@H]1O[C@@H](n2cnc3c(NC4CCCC4)ncnc32)[C@H](O)[C@H]1O`, with “inactive”. For the compound `COc1ccc2c(c1OC)C(=O)OC2C1c2c(cc3c(c2OC)OCO3)CCN1C` (stereo not given), the Potency result was “inactive”.

As to `CNC(=O)[C@H]1O[C@@H](n2cnc3c(NCc4cccc(I)c4)ncnc32)[C@H](O)[C@H]1O`, the Potency result was “inactive”. On the same count and under the same terms, then `C1CCC(N=C(NC23CC4CC(CC(C4)C2)C3)N2CCOCC2)CC1`, with “inactive”; and `CCCCCCCCCCCCCCC/C=C/[C@@H](O)[C@H](NC(=O)CCCCCCCCCCCCC)OC` (tested in a mixture with another compound), with “inactive”.

On to `CC(=O)SC1CC2=CC(=O)CC[C@]2(C)C2CC[C@@]3(C)[C@@H](CC[C@@]34CCC(=O)O4)C12` (stereo not given in full), for which the Potency entry is “inactive”.
